Experimental data from PubChem BioAssay (NCATS).
Records with an inconclusive call do not appear. Where a call stands in place of a potency, no number is given. Unmarked numbers belong to inactive results. Active and inactive are the calls of the source. Calls come from the whole dose curve; as a rule, active = well fitted curve in the direction sought with a large enough effect; inconclusive = small, poorly fitted or top-dose-only effect, or another doubt; inactive = no such curve, though single readings can be large; an effect the other way counts as inactive or inconclusive.

Columns and labels:
[1] = tested on: HaCat; assay: Cytotoxic Profiling of Annotated Libraries Using Quantitative High-Throughput Screening (AID 1296008); details: Five cell lines viability, CellTiter-Glo ATP luminescence, 48-72 h; max response: hits give low values; note: nearly all actives have a fitted effect of over 60% in size; note: potency is the fitted concentration of half-maximal effect
Method in brief: (§1)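 Cells exposed to compounds for 48 or 72 hr at 37 degrees Celsius. Viability read as ATP-coupled luminescence with CellTiter-Glo after 10 min at room temperature.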

[2] = tested on: KB-3-1; assay: as above; details: Five cell lines viability, CellTiter-Glo ATP luminescence, 48-72 h; max response: hits give low values
Method in brief: as §1

[3] = tested on: NIH3T3; assay: as above; details: Five cell lines viability, CellTiter-Glo ATP luminescence, 48-72 h; max response: hits give low values
Method in brief: as §1

[4] = tested on: MCC-13; assay: qHTS assay to identify novel small-molecules to repurpose for Merkel cell carcinoma treatment (AID 1296009); details: MCC and control cell lines, CellTiter-Glo viability, 72 h; series mostly up to 46 µM; note: nearly all actives have a fitted effect of over 60% in size; note: potency is the fitted concentration of half-maximal effect
Method in brief: (§2)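 Dose-response viability screen; 72 hr exposure at 37 degree celsius; CellTiter-Glo added, 10 min room temperature, luminescence read; RLUs scaled between no-cell and DMSO wells.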

[5] = tested on: MCC-26; assay: as above; details: MCC and control cell lines, CellTiter-Glo viability, 72 h; series mostly up to 46 µM
Method in brief: as §2

[6] = tested on: MKL-2; assay: as above; details: MCC and control cell lines, CellTiter-Glo viability, 72 h; series mostly up to 46 µM
Method in brief: as §2

[7] = tested on: NIH3T3; assay: as above; details: MCC and control cell lines, CellTiter-Glo viability, 72 h; series mostly up to 44.8 µM
Method in brief: as §2

[8] = tested on: WaGa; assay: as above; details: MCC and control cell lines, CellTiter-Glo viability, 72 h; series mostly up to 46 µM
Method in brief: as §2

[9] = tested on: HACAT; assay: as above; details: MCC and control cell lines, CellTiter-Glo viability, 72 h; at 44.8 µM (top of the series) unless noted
Method in brief: as §2

[10] = tested on: MKL-1; assay: as above; details: MCC and control cell lines, CellTiter-Glo viability, 72 h; series mostly up to 46 µM
Method in brief: as §2

[11] = tested on: UISO; assay: as above; details: MCC and control cell lines, CellTiter-Glo viability, 72 h; series mostly up to 46 µM
Method in brief: as §2

[12] = tested on: C33A; assay: Primary qHTS to identify gynecologic anti-cancer compounds using libraries of approved drugs and bioactive compounds (AID 1345084); details: Gynecologic cancer cell panel viability, ATPlite luminescence, 48 h; series mostly up to 57.5 µM; note: nearly all actives have a fitted effect of over 55% in size
Method in brief: (§3)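 Luminescence from the ATPlite ATP-monitoring reagent indicates viable cell number; lower signal means cytotoxicity. Cells received compound 16 h after seeding and were exposed for 48 h across five concentrations.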

[13] = tested on: CAOV3; assay: as above; details: Gynecologic cancer cell panel viability, ATPlite luminescence, 48 h; series mostly up to 57.5 µM
Method in brief: as §3

[14] = tested on: CASKI; assay: as above; details: Gynecologic cancer cell panel viability, ATPlite luminescence, 48 h; series mostly up to 57.5 µM
Method in brief: as §3

[15] = tested on: HEK293; assay: Cytotoxic Profiling of Annotated Libraries Using Quantitative High-Throughput Screening (AID 1296008); details: Five cell lines viability, CellTiter-Glo ATP luminescence, 48-72 h; max response: hits give low values; note: nearly all actives have a fitted effect of over 60% in size; note: potency is the fitted concentration of half-maximal effect
Method in brief: as §1

[16] = tested on: W2; assay: qHTS profiling for inhibitors of Plasmodium falciparum proliferation (AID 504749); details: P. falciparum in erythrocytes, SYBR Green DNA, 72 h; series mostly up to 28.7 µM
Method in brief: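 Each compound contacts P. falciparum-infected red blood cells for 72 h at 37 C; lysis buffer (Tris, EDTA, saponin, Triton X, SYBR Green I) is added and fluorescence measured next morning; values normalized to controls.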

[17] = tested on: HEK293T; assay: qHTS assay to identify novel small-molecules to repurpose for Merkel cell carcinoma treatment (AID 1296009); details: MCC and control cell lines, CellTiter-Glo viability, 72 h; at 44.8 µM (top of the series) unless noted; note: nearly all actives have a fitted effect of over 60% in size; note: potency is the fitted concentration of half-maximal effect
Method in brief: as §2

CN1C(=O)C[C@H](C(=O)N[C@@H](Cc2cnc[nH]2)C(=O)N2CCC[C@@H]2C(N)=O)NC1=O
max response [1]: -3.47%
outcome [2]: inactive
outcome [3]: inactive
Potency [4]: inactive
Potency [5]: inactive
Potency [6]: 6.62 µM (active)
Potency [7]: inactive
Potency [8]: 20.9 µM (active)

CC(C)(F)C[C@H](N[C@@H](c1ccc(-c2ccc(S(C)(=O)=O)cc2)cc1)C(F)(F)F)C(=O)NC1(C#N)CC1
outcome [1]: inactive
max response [2]: 7.07%
max response [3]: -18%
outcome [9]: inactive
Potency [4]: inactive
Potency [5]: inactive
Potency [10]: inactive
Potency [6]: inactive
Potency [11]: inactive
Potency [8]: inactive

CN[C@H]1[C@@H](O[C@@H]2[C@H](O[C@@H]3[C@@H](O)[C@@H](O)[C@@H](N=C(N)N)[C@@H](O)[C@@H]3N=C(N)N)O[C@H](C)[C@@]2(O)C=O)O[C@@H](CO)[C@@H](O)[C@H]1O
outcome [2]: inactive
activity change, negative = cytotoxicity [4]: 0.63% [at 9.22 µM]
activity change, negative = cytotoxicity [5]: -1.52% [at 9.22 µM]
activity change, negative = cytotoxicity [10]: 0.557% [at 9.22 µM]
activity change, negative = cytotoxicity [6]: 13.1% [at 9.22 µM]
activity change, negative = cytotoxicity [11]: -3% [at 9.22 µM]
activity change, negative = cytotoxicity [8]: 11.2% [at 9.22 µM]

CCCCC(F)(F)[C@@]1(O)CC[C@H]2[C@H](CC(=O)[C@@H]2CCCCCCC(=O)O)O1
Potency [12]: inactive
Potency [13]: inactive
Potency [14]: inactive

O=C(O)Cc1cccc(OCCCN(Cc2cccc(C(F)(F)F)c2Cl)CC(c2ccccc2)c2ccccc2)c1
Potency [5]: 26.4 µM (active)
Potency [10]: inactive
Potency [6]: inactive
Potency [8]: inactive

O=C(C=Cc1ccc(O)cc1)c1ccc(O)cc1O
outcome [1]: inactive
max response [3]: -8.95%
outcome [9]: inactive
Potency [4]: inactive
Potency [5]: inactive
Potency [10]: inactive
Potency [8]: inactive

CN(C)CC[C@H](CSc1ccccc1)Nc1ccc(S(=O)(=O)NC(=O)c2ccc(N3CCN(Cc4ccccc4-c4ccc(Cl)cc4)CC3)cc2)cc1[N+](=O)[O-]
Potency [1]: 18.7 µM (active)
max response [2]: 2.51%
Potency [4]: inactive
Potency [5]: inactive
Potency [10]: 1.18 µM (active)
Potency [6]: 0.235 µM (active)
Potency [8]: 0.264 µM (active)

CC1=C[C@@H]2[C@@H]([C@@H](O)C[C@@]3(C)[C@H]2C[C@@H](C)[C@]3(O)C(=O)CO)[C@@]2(C)Cc3cnn(-c4ccccc4)c3C=C12
Potency [1]: 20.6 µM (active)
Potency [3]: 14.6 µM (active)
Potency [4]: inactive
Potency [5]: inactive
Potency [10]: inactive
Potency [6]: inactive
Potency [11]: inactive
Potency [8]: inactive
Potency [14]: inactive

OC(c1cc(C(F)(F)F)nc2c(C(F)(F)F)cccc12)C1CCCCN1 (centres undefined)
outcome [1]: inactive
outcome [9]: inactive
Potency [4]: inactive
Potency [5]: inactive
Potency [10]: inactive
Potency [11]: inactive
Potency [8]: inactive

C=CCc1cccc(C=NNC(=O)CN2CCN(Cc3ccccc3)CC2)c1O
Potency [15]: 13.2 µM (active)
Potency [5]: inactive
Potency [10]: 9.35 µM (active)
Potency [6]: 16.6 µM (active)
Potency [8]: 16.6 µM (active)

CN(C)CCCNC(=O)c1ccc(-c2cc(O)c3ncccc3c2)cc1
max response [1]: -4.67%
max response [3]: -2.36%
Potency [4]: inactive
Potency [5]: inactive
Potency [12]: inactive
Potency [13]: inactive
Potency [14]: inactive

CC1(C)OC2CC3C4CC(F)C5=CC(=O)C=CC5(C)C4C(O)CC3(C)[C@]2(C(=O)CO)O1 (some centres undefined)
Potency [4]: inactive
Potency [5]: inactive
Potency [10]: inactive
Potency [6]: inactive
Potency [11]: inactive
Potency [8]: inactive

Fc1ccc(C(c2ccc(F)cc2)N2CCN(CC=Cc3ccccc3)CC2)cc1
Potency [16]: 8.49 µM (active)
Potency [4]: inactive
Potency [5]: inactive
Potency [10]: inactive
Potency [6]: inactive
Potency [11]: inactive
Potency [8]: inactive

Cc1ccc(NC(=O)c2cccc(N(C)C)c2)cc1NC(=O)c1ccc(O)cc1
outcome [1]: inactive
max response [2]: 5.76%
max response [3]: 3.99%
outcome [9]: inactive
Potency [4]: inactive
Potency [10]: 8.33 µM (active)
Potency [6]: 2.96 µM (active)
Potency [8]: 8.33 µM (active)

COc1ccc(-c2oc3c(CC=C(C)C)c(O)cc(O)c3c(=O)c2O)cc1
outcome [1]: inactive
max response [2]: 6.49%
outcome [3]: inactive
outcome [9]: inactive
Potency [4]: inactive
Potency [5]: inactive
Potency [10]: inactive
Potency [6]: inactive
Potency [7]: inactive
Potency [11]: inactive
Potency [8]: inactive

O=C(Nc1cccc(Cl)c1)Nc1ncc(CCNc2ncnc3ccsc23)s1
Potency [1]: 2.09 µM (active)
Potency [5]: inactive
Potency [10]: 0.296 µM (active)
Potency [6]: inactive
Potency [11]: inactive

C[C@@H]1[C@H](C)CC[C@]2(C(=O)O)CC[C@]3(C)C(=CC[C@@H]4[C@@]5(C)CC[C@H](O)C(C)(C)[C@H]5CC[C@]43C)[C@@H]12
outcome [9]: inactive [at 92 µM]
outcome [17]: inactive [at 92 µM]
Potency [4]: inactive
Potency [5]: inactive
Potency [6]: inactive
Potency [7]: inactive

CC(C)c1c(C(=O)Nc2ccccc2)c(-c2ccccc2)c(-c2ccc(F)cc2)n1CC[C@H](O)C[C@@H](O)CC(=O)O
Potency [1]: 20.9 µM (active)
max response [3]: -10.9%
Potency [4]: inactive
Potency [5]: inactive
Potency [10]: 18.7 µM (active)
Potency [6]: 10.5 µM (active)
Potency [11]: 14.8 µM (active)
Potency [8]: 23.5 µM (active)

CC1(C)C(N(O)C(=O)Nc2ccc(Cl)cc2)N(c2ccc(Cl)cc2)C(=O)N1CC(=O)NN=CC=Cc1ccc([N+](=O)[O-])o1 (centres undefined)
Potency [4]: inactive
Potency [5]: inactive
Potency [6]: 23.5 µM (active)
Potency [11]: inactive
